Laboratory results published in the supplement of paper PMC11732987, “Enantioselective OTUD7B fragment discovery through chemoproteomics screening and high-throughput optimisation” (Communications Chemistry, 2025).

What was measured:
Assay in all cases: log2 ratio of Biotin-Ahx-Ub-VS probe labelling (fragment/DMSO); higher = less target engagement (more negative = stronger competition), active = hit call of the paper (q ≤ 0.05, log2 ratio ≤ -1)
Details in all cases: compound concentration: 200 uM; treatment time: 3 h
OTUD6B = biological target: T1, OTUD6B (UniProt Q8N6M0)
T1 sequence (whole entry): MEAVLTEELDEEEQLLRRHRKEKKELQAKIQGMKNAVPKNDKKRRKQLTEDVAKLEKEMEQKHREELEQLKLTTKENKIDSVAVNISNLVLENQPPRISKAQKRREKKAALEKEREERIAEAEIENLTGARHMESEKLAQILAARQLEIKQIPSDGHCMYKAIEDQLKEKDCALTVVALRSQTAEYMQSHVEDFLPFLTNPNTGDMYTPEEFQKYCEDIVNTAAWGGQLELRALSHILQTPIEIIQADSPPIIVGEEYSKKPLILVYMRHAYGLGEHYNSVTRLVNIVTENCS
How it was run: (§1)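 Each value is an average log2 ratio of fragment to vehicle, tested by unpaired t-test. The underlying Spectronaut label-free quantities were global-median-normalised, and only proteins with ≥2 unique peptides were included. Triplicate HEK293T lysate samples (495 µg) were exposed to fragment at 200 µM or vehicle for 3 h, then to Biotin-Ahx-Ub-VS at 0.5 µM final for 1 h, before NeutrAvidin enrichment of labelled DUBs, LysC and trypsin digestion, and diaPASEF LC-MS/MS.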

OTUD7B = biological target: T2, OTUD7B (UniProt Q6GQQ9)
T2 sequence (whole entry): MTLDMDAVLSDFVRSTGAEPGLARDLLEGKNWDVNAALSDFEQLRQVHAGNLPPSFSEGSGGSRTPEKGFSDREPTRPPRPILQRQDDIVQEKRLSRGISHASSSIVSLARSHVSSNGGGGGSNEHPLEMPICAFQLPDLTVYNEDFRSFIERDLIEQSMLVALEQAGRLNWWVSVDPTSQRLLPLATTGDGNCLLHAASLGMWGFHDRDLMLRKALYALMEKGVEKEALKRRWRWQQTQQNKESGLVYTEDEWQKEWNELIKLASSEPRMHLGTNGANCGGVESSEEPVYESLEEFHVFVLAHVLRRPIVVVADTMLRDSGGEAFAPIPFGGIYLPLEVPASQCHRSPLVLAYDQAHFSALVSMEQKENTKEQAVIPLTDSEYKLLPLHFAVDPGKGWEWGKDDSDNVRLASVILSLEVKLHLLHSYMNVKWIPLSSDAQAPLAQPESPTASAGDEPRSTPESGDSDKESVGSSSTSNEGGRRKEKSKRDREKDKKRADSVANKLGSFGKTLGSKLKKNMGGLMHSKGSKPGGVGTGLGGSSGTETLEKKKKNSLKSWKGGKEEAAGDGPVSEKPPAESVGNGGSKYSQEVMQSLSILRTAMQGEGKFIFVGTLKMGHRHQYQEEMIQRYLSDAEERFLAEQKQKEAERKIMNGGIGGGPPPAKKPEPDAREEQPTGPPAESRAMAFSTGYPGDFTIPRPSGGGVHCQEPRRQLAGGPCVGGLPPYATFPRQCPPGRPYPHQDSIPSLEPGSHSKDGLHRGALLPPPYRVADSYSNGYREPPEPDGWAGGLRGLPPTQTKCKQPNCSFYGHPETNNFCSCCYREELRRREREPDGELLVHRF
How it was run: as §1

PRPF8 = PRPF8 (UniProt Q6P2Q9)
How it was run: as §1

PSMD7 = biological target: T3, PSMD7 (UniProt P51665)
T3 sequence (whole entry): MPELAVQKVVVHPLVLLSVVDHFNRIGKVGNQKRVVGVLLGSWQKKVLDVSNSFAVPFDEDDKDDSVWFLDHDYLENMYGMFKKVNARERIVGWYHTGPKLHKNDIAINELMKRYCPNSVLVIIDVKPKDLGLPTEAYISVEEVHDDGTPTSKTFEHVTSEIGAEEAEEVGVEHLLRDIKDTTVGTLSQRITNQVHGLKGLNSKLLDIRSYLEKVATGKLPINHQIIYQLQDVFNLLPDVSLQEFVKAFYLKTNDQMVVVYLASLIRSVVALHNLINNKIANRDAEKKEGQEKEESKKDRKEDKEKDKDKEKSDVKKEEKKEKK
How it was run: as §1

UCHL1 = UCHL1 (UniProt P09936)
How it was run: as §1

UCHL3 = biological target: T4, UCHL3 (UniProt P15374)
T4 sequence (whole entry): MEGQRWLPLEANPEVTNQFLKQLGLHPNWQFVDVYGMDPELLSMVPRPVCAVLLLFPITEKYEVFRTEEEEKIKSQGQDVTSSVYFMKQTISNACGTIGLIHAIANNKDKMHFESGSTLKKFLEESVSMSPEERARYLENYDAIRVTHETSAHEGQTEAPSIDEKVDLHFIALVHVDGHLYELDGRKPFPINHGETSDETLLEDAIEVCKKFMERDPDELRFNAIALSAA
How it was run: as §1

UCHL5 = biological target: T5, UCHL5 (UniProt Q9Y5K5)
T5 sequence (whole entry): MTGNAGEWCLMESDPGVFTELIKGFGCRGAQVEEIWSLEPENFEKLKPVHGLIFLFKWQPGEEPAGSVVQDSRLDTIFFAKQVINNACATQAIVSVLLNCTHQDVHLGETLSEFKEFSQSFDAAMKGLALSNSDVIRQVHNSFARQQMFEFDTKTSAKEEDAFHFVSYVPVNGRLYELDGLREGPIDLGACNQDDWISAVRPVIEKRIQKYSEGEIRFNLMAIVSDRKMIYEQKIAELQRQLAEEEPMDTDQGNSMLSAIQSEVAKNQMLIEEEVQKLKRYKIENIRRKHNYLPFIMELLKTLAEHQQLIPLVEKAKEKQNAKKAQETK
How it was run: as §1

USP10 = USP10 (UniProt Q14694)
How it was run: as §1

USP15 = biological target: T6, USP15 (UniProt Q9Y4E8)
T6 sequence (whole entry): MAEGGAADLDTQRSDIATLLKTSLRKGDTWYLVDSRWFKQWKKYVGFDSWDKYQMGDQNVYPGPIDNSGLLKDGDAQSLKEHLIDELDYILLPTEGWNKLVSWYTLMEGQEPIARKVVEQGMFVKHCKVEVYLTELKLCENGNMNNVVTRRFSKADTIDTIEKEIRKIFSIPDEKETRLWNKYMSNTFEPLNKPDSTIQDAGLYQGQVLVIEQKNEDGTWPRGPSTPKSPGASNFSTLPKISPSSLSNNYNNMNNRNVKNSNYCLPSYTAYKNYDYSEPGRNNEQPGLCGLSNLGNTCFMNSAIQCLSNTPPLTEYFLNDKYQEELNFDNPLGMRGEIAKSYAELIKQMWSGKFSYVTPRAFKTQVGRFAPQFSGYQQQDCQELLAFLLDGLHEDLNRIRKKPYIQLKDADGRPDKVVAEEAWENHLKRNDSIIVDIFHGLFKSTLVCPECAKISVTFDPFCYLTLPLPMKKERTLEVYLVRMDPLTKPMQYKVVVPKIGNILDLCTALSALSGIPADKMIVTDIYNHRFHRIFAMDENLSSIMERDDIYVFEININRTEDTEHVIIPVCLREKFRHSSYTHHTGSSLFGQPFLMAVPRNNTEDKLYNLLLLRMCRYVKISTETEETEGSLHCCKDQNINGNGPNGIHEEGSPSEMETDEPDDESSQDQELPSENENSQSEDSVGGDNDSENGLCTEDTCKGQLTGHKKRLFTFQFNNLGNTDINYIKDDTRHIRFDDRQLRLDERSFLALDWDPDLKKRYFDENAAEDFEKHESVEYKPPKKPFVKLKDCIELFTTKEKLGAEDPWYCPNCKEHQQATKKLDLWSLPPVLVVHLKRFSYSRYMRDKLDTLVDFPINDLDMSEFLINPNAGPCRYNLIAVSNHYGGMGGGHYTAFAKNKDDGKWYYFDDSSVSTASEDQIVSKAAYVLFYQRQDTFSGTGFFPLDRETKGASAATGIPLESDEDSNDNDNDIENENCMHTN
How it was run: as §1

USP16 = USP16 (UniProt Q9Y5T5)
How it was run: as §1

Measured: log2 ratio of Biotin-Ahx-Ub-VS probe labelling

Chain of USP16 (Q9Y5T5 whole entry, looked up): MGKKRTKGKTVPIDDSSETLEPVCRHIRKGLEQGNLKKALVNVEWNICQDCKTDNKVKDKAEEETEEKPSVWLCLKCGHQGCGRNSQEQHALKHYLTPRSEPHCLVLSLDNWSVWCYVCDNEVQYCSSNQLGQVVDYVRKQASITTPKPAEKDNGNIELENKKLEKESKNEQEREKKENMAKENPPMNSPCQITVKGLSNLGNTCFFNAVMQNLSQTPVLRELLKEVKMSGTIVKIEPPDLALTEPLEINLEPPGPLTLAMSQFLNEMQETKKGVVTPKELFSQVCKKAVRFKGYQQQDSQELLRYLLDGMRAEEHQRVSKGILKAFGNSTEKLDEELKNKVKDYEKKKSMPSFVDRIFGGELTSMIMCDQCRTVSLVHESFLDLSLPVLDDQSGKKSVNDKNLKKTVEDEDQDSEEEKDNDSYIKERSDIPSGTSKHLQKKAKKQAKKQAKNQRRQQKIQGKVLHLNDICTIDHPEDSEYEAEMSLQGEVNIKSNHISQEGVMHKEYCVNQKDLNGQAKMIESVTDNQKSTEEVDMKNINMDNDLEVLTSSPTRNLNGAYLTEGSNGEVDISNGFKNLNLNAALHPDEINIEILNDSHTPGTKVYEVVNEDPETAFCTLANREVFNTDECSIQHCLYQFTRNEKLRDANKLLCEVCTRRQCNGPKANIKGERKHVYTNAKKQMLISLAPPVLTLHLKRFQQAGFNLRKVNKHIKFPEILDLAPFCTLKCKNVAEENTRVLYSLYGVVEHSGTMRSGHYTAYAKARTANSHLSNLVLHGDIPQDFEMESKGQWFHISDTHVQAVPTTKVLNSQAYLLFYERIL
Chain of UCHL1 (P09936 whole entry, looked up): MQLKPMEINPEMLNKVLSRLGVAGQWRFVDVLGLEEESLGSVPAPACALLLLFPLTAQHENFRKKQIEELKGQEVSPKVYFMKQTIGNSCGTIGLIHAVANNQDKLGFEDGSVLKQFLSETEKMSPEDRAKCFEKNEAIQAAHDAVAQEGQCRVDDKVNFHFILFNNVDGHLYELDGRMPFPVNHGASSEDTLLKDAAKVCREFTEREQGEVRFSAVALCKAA
Chain of USP10 (Q14694 whole entry): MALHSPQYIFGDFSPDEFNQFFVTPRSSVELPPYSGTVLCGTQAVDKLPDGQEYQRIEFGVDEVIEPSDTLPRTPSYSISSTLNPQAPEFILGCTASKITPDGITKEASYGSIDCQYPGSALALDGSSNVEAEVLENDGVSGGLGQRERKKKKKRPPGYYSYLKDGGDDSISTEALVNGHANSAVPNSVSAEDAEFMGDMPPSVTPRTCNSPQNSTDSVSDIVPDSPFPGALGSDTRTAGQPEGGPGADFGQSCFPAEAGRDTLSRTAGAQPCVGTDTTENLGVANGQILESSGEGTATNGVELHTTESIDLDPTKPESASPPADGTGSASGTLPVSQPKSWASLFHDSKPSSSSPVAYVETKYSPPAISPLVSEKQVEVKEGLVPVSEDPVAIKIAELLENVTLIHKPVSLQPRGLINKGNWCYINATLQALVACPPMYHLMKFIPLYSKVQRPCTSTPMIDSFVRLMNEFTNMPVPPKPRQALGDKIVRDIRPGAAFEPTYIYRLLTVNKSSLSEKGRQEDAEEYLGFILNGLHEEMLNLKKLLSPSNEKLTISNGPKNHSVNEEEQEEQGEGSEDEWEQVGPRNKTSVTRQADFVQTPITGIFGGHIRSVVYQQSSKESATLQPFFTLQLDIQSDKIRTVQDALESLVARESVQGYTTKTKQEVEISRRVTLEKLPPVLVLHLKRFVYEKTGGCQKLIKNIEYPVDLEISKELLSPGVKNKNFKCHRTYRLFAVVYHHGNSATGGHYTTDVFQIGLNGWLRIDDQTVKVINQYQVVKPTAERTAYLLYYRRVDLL

O=C(CCl)NCc1ccc(Cl)cc1
active: UCHL1 -1.24
inactive: OTUD6B -0.0688 | OTUD7B -0.726 | PRPF8 0.0877 | PSMD7 0.0253 | UCHL3 0.379 | UCHL5 -0.00645 | USP10 -0.179 | USP15 0.049 | USP16 -0.354
